Screens: PubChem, National Center for Advancing Translational Sciences (NCATS)
Sfp inh: Sfp phosphopantetheinyl transferase inhibition. Q9F4F7. Biochemical Sfp PPTase activity, qHTS. Potency, µM, for the others: largest response in the series, negative = inhibition, hits mostly inhibitors. hit rate 3.5% among 310,000;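 also: the enzyme is Sfp with the accession as filed and its product quenches rhodamine fluorescence; potency is read from the fitted curve at half-maximal effect; 0% = enzyme reaction without inhibitor and -100% = no enzyme wells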
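With Hepes-Na pH 7.6 buffer containing 10 mM MgCl2, Sfp (15 nM) modified BHQ-2-YbbR (12.5 uM) using rhodamine-CoA (5 uM). Two reads 30 minutes apart at 525/598 nm yielded each well's rate.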
TCR act: T cell receptor activation | primary human leukocytes, anti-CD3, IL-2 HTRF, 48 h | Potency, µM (titrated, usually from 9.22 µM), inactives show top-dose activation of IL-2 secretion, actives largely listed as activators | 330,000 tested, under 10 active | AID 504894; also: % of control where 0% means no effect
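Readout: HTRF IL-2, Eu-cryptate/d2 antibody pair, 320nm excitation, 665nm emission. Stimulus: a-CD3 beads, no co-stimulation. Cells: primary human leukocytes. Exposure: 48 hr with compound.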
ClpP mod: qHTS Assay for Activators of ClpP | ATP-dependent Clp protease proteolytic subunit (Bacillus subtilis (strain 168)), P80244 | purified B. subtilis ClpP, FRET peptide cleavage, 20 min | Potency, µM (top dose mostly 57.5 µM), inactives show at the top dose activity change, negative = active | hit rate 1.9% among 340,000; active = well fitted falling curve with a large enough effect; inconclusive = small, poorly fitted or top-dose-only effect; inactive = no such curve, though single readings can be large or run the other way; also: potency is read from the fitted curve at half-maximal effect; the source files actives as falling curves though it sought activators and does not explain the sign; nearly all actives have a fitted effect of over 65% in size
Target sequence (P80244 whole entry, looked up): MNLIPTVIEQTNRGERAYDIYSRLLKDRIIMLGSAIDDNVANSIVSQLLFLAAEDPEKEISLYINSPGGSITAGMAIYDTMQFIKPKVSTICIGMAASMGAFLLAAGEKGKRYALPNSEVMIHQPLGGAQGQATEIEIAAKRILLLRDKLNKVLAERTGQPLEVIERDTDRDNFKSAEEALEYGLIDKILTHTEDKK
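ClpP 10 microg/mL final, pH 8 Tris/KCl buffer with BSA, glycerol, Tween-20; compound pinned in; FRET-FV substrate; RT 20 min; Ex320/Em430; ΔFRET vs ADEP 5.8 microM, DMSO, no enzyme.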
uPA surface inh: blocks generation of uPA at the cell surface; Potency, µM (top dose mostly 38.3 µM), for the others: top-dose activity change, negative = inhibition, usual class: inhibitors; hit rate 0.31% among 330,000; cell surface uPA generation assay, qHTS; active = well fitted inhibition curve with a large enough effect; inconclusive = small, poorly fitted or top-dose-only effect; inactive = no such curve, though single readings can be large or run the other way; tested in mouse RAW 264.7 cells; also: potency is read from the fitted curve at half-maximal effect; % is scaled to controls: 0 for no effect and ±100 for the full control effect; nearly all actives have a fitted effect of over 55% in size
Active calls of the source: *; [ ] = another dose, or the depositor's remark. Only some compounds are listed: those with a hit (about 4.2% of all), similar ones and a draw of the others. Unless noted, calls follow the shape of the dose curve; as a rule, active = well fitted curve in the direction sought with a large enough effect; inconclusive = small, poorly fitted or top-dose-only effect, or another doubt; inactive = no such curve, though single readings can be large; an effect the other way counts as inactive or inconclusive.

Screening COCCCNC(=O)c1c[nH]c2ccc(S(=O)(=O)N3CCC4(CC3)OCCO4)cc2c1=O returned Sfp inh 6%, TCR act -5% and uPA surface inh 3%.
`CCOC(=O)Cc1c(C)nc2c(-c3ccccc3)c(C)[nH]n2c1=O` gave Sfp inh -6%, ClpP mod 28µM* and uPA surface inh 6%.
COc1ccc(-c2nc3cnc(N4CCN(C)CC4)nc3n(Cc3cccc(OC)c3)c2=O)cc1 was read as Sfp inh -22%.
For CCOC(=O)c1ccc(S(=O)(=O)NNC(=O)c2ccc3c(c2)nc(C)n3CC)cc1 the results were Sfp inh 28%, TCR act -7%, ClpP mod 0% and uPA surface inh 13%.
Cn1c(-c2ccccc2)cc2ccccc21 was read as Sfp inh -3%, TCR act -4%, ClpP mod 2% and uPA surface inh -2%.
O=C(NCSc1ccncn1)c1ccccc1 was read as Sfp inh 20µM*, TCR act -4% and ClpP mod 1%.
COc1ccc(CC(=O)Nc2ccc(-c3cn4ccccc4n3)cc2)cc1OC was read as Sfp inh 5%, TCR act -2%, ClpP mod inconclusive and uPA surface inh 0%.
`COCCNC(=O)C1=CC(c2ccc3c(c2)OCO3)=NS(=O)(=O)N1C` gave ClpP mod -2%.
Screening CN(C)CCCNC(=O)c1ccc(/C=N/O)nc1 returned Sfp inh 9%, TCR act 3% and uPA surface inh 4%.
For Cc1cc(C)nc(S/C=C/C(=O)c2ccccc2F)n1 the results were Sfp inh -29%, TCR act -6%, ClpP mod 35µM* and uPA surface inh -6%.
`CNc1ccccc(C(=O)/C=C/c2ccccc2OC)c1=O` gave Sfp inh 32µM*, TCR act 2%[46.1 µM], ClpP mod 2% and uPA surface inh -9%.
`COc1ccc(-c2nc(SC)n(C)c(=O)c2C#N)cc1OC` gave Sfp inh -9%, TCR act 5%, ClpP mod -6% and uPA surface inh -3%.
O=c1cc(CN2CCN(Cc3ccccc3)CC2)c2ccc(O)c(O)c2o1 was read as Sfp inh 79µM*, TCR act -4%, ClpP mod 2% and uPA surface inh -13%.
For COc1ccc2[nH]c(=O)c(CNc3cccc(C)c3)cc2c1 the results were Sfp inh 10µM*, TCR act -5%, ClpP mod -18% and uPA surface inh -5%.
CCC(=O)Oc1ccc(C(=O)Nc2ccc3c(c2)C(=O)N(C2CCCCC2)C3=O)cc1 was read as Sfp inh 21%, TCR act 6%, ClpP mod 25µM* and uPA surface inh 3%.
Screening CCOc1ccc2c(c1)nc(SCC(=O)c1cccs1)n2C returned Sfp inh inconclusive, TCR act -1%, ClpP mod 2% and uPA surface inh -6%.
`COc1ccc(-c2cc(C(F)(F)F)nc(SCCC(=O)N3CCOCC3)n2)cc1` gave Sfp inh 20%, TCR act 4%, ClpP mod 25µM* and uPA surface inh 8%.
CN(Cc1ccccc1)c1ccc(/C=C/c2sc3ccccc3[n+]2C)cc1 was read as ClpP mod 1%.
CCOC(=O)[C@H]1[C@H]2COc3ccc(OC)cc3[C@@H]2N2C(=O)c3cc(C)ccc3NC(=O)[C@@]12C was read as TCR act 0%, ClpP mod -2% and uPA surface inh 7%.
`Cc1ccc(/C=C/C(=O)Nc2ccc(N(C)C)cc2)o1` gave Sfp inh -26%, TCR act 8%[46.1 µM], ClpP mod 0% and uPA surface inh -3%.
For N#Cc1c(N)sc2c1CCN(CCc1ccccc1)C2 the results were Sfp inh -4%, TCR act -1%[46.1 µM], ClpP mod 22µM* and uPA surface inh 2%.
`CN(C)c1ccc(NC(=O)CCSc2nc(-c3ccco3)cc(C(F)(F)F)n2)cc1` gave ClpP mod 1%.
Cc1ccccc1NC(=O)c1ccc(NC(=O)C2CCCO2)cc1 (stereo not drawn) was read as Sfp inh 15%, TCR act -1%, ClpP mod 16µM* and uPA surface inh 10%.
For CNC(=O)C1CCC(Cn2c(=O)c3sccc3n(Cc3ccc(F)cc3)c2=O)CC1 (stereo not drawn) the results were ClpP mod -1%.
`FC(F)(F)c1cc(-c2ccccc2)nc(NCC2CCCO2)n1` (stereo not drawn) gave Sfp inh 2%, TCR act -3%, ClpP mod -16% and uPA surface inh 3%.
`COC(=O)c1ccccc1NC(=O)c1c(NC(=O)c2ccco2)sc2c1CCC(C(C)(C)C)C2` (stereo not drawn) gave ClpP mod -4%.
Screening Cc1cccc(OCCn2c(-c3ccco3)nc3ccccc32)c1 returned Sfp inh inconclusive, TCR act 4%, ClpP mod 25µM* and uPA surface inh -5%.
Screening CCOC(=O)c1cc(C#N)c(SCC(N)=O)[nH]c1=O returned Sfp inh 20µM*, TCR act -8%, ClpP mod 4% and uPA surface inh 14%.
Screening COc1ccc(C(=O)c2c(-c3ccc(OC)cc3)oc3ccc(-c4ccc(OC)nc4)cc23)cc1 returned TCR act 3%, ClpP mod 16µM* and uPA surface inh 5%.
`CC(C)c1cccc(C(C)C)c1NC(=O)CNCc1ccccc1F` gave Sfp inh 45µM*, TCR act 0%[46.1 µM], ClpP mod 2% and uPA surface inh -16%.
`FC(F)(F)c1nnc2c(Sc3ccc(Cl)cc3)nc3ccccc3n12` gave Sfp inh 7%, TCR act 12%, ClpP mod -4% and uPA surface inh -7%.
For CCc1ccc(/C=N/n2c(COc3ccccc3)n[nH]c2=S)cc1 the results were Sfp inh -30%, TCR act -4%, ClpP mod 0% and uPA surface inh 2%.
For Cc1ccc(C(=O)Nc2cccc(C(F)(F)F)c2)cc1NC(=O)c1csc(-c2ccncc2)n1 the results were Sfp inh 20µM*, TCR act 0%, ClpP mod 9% and uPA surface inh 16%.
For Cc1ccc(F)c(C2C3C=CCCC3(C)C(=O)N2Cc2ccccc2)c1 (stereo not drawn) the results were Sfp inh 28µM*.
`Nc1ccccc1NC(=O)CCn1c(=S)[nH]c2ccccc2c1=O` gave Sfp inh 11%, TCR act -9%, ClpP mod -2% and uPA surface inh inconclusive.
For FC(F)(F)c1ccc(Oc2ccc3cc(Br)ccc3c2)nc1 the results were Sfp inh 6%, TCR act 1%[46.1 µM], ClpP mod -2% and uPA surface inh 15%.
Screening Cc1cc(C)c(C(=O)COc2cccnc2[N+](=O)[O-])cc1C returned Sfp inh 56µM*, TCR act -1%, ClpP mod 0% and uPA surface inh -8%.
Screening Cc1cccc(C2Nc3ccccc3C(=O)N2c2ccc(F)cc2)n1 (stereo not drawn) returned Sfp inh 12%, TCR act -5%[46.1 µM], ClpP mod 32µM* and uPA surface inh -4%.
